Test results taken from PubChem BioAssay (Tox21).
Several values for one entry are separate records, joined by “and”; a condition that tells them apart may be missing. Equal entries are not always repeated. Records with an inconclusive call do not appear. Entries that show only a call come without a potency. Some structures have more than one record in an assay (separate samples or runs), and their calls can disagree. Activity calls are given as the source filed them. Unless noted, calls come from the whole dose curve; as a rule, active = well fitted curve in the direction sought with a large enough effect in the repeat runs; inconclusive = weak or mixed curves; inactive = no such curve, though single readings can be large; an effect the other way counts as inactive or inconclusive.

Assays:
[1] = A CellTox Green Cytotoxicity Assay to monitor cytotoxicity in HepG2 cells - 0 hour (AID 1224882); note: nearly all actives have a fitted effect of over 35% in size; note: potency is the fitted concentration of half-maximal effect
Summary of the method: (§1)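 Fluorescent DNA-binding dye, 600 HepG2 cells/well, 5 h preincubation then compound in DMSO; same plates read at 0–40 h, 37 C.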

[2] = A CellTox Green Cytotoxicity Assay to monitor cytotoxicity in HepG2 cells - 32 hour (AID 1224883); note: nearly all actives have a fitted effect of over 50% in size; note: potency is the fitted concentration of half-maximal effect
Summary of the method: as §1

[3] = A CellTox Green Cytotoxicity Assay to monitor cytotoxicity in HEK293 cells - 8 hour (AID 1224884); note: nearly all actives have a fitted effect of over 35% in size; note: potency is the fitted concentration of half-maximal effect
Summary of the method: (§2)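 Homogeneous no-lysis format: HEK293 cell suspension mixed with CellTox Green reagent, seeded, incubated 5 h at 37 C/5% CO2, then dosed by pintool with compound in DMSO.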

[4] = qHTS RealTime-Glo MT Cell Viability Assay in HepG2 cells - 16 hour (AID 1224885); note: nearly all actives have a fitted effect of over 50% in size; note: potency is the fitted concentration of half-maximal effect
Summary of the method: (§3)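 Viability was tracked continuously by NanoLuc luminescence from prosubstrate reduced by living HepG2 cells, at successive time points over 40 h of compound exposure. Cells with reagent were preincubated 5 h at 37 °C before compound addition.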

[5] = A CellTox Green Cytotoxicity Assay to monitor cytotoxicity in HEK293 cells - 16 hour (AID 1224888); note: nearly all actives have a fitted effect of over 35% in size; note: potency is the fitted concentration of half-maximal effect
Summary of the method: as §2

[6] = qHTS RealTime-Glo MT Cell Viability Assay in HepG2 cells - 0 hour (AID 1224889); note: nearly all actives have a fitted effect of over 50% in size; note: potency is the fitted concentration of half-maximal effect
Summary of the method: as §3

[7] = A CellTox Green Cytotoxicity Assay to monitor cytotoxicity in HepG2 cells - 8 hour (AID 1224890); note: nearly all actives have a fitted effect of over 45% in size; note: potency is the fitted concentration of half-maximal effect
Summary of the method: as §1

[8] = qHTS assay to identify small molecule antagonists of the estrogen receptor alpha (ER-alpha) signaling pathway using the BG1 cell line in the presence of 0.1 nM 17-beta-estradiol - cell viability counter screen (AID 1259241); note: nearly all actives have a fitted effect of over 40% in size; note: potency is the fitted concentration of half-maximal effect
Summary of the method: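 VM7Luc4E2, 4,000 cells/well, phenol red-free medium + 10% charcoal-stripped FBS; 24 hr plating; cpd + 0.1 nM E2 final, 22 hr 37C/5% CO2; CellTiter-Fluor 30 min, fluorescence.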

[9] = qHTS assay to identify small molecule HDAC inhibitors (AID 1259364); note: potency is the fitted concentration of half-maximal effect;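 note: wild-type HCT-116 cells with endogenous class I/II HDAC activity; nearly all actives have a fitted effect of over 45% in size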
Summary of the method: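 After a 2 hr compound incubation (37C, 5% CO2), HCT-116 cells seeded at 1,500/well the day before received HDAC-Glo reagent; signal read as luminescence after 30 min at room temperature.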

[10] = qHTS assay to identify small molecule HDAC inhibitors - cell viability counter screen (AID 1259365); note: nearly all actives have a fitted effect of over 50% in size; note: potency is the fitted concentration of half-maximal effect
Summary of the method: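 Luminescence from CellTiter-Glo, developed 30min at room temperature, reports viability of wild-type HCT-116 cells treated 2hr with compounds at 37 C and 5% CO2 after overnight plating.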

[11] = qHTS assay to identify small molecule antagonists of the sonic hedgehog signaling (Shh) pathway - cell viability counter screen (AID 1259367); note: nearly all actives have a fitted effect of over 55% in size; note: potency is the fitted concentration of half-maximal effect
Summary of the method: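 Viability was read by CellTiter-Fluor fluorescence in the same wells, reagent added 23 hr into compound treatment and incubated 1 hr at 37C. The 3T3 Gli1-Luc reporter cells (2,000/well) received conditioned medium after compound and ran 24 hr.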

[12] = qHTS assay to identify small molecule agonists of the sonic hedgehog signaling (Shh) pathway (AID 1259368; calls by dose curve;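 note: NIH/3T3-derived 3T3Gli1-Luc cells carrying a stable Gli1-driven firefly luciferase reporter; series mostly up to about 92 µM; nearly all actives have a fitted effect of over 15% in size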)
Summary of the method: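 Stable NIH/3T3 Gli1-Luc reporter clone; 24 hr cpd exposure after a 4 hr settling period; luminescence endpoint.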

[13] = qHTS assay to identify small molecule antagonists of the androgen receptor (AR) signaling pathway using the MDA cell line in the presence of 0.5 nM R1881 - cell viability counter screen (AID 1259242); note: nearly all actives have a fitted effect of over 45% in size; note: potency is the fitted concentration of half-maximal effect
Summary of the method: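 Human breast carcinoma MDA-kb2 cells, cultured without CO2, receive compounds alongside 0.5 nM (final) R1881 agonist. After 16 hr at 37C, viability is taken as live-cell protease signal.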

[14] = target: Estrogen receptor (Homo sapiens) (UniProt P03372); experiment: qHTS assay to identify small molecule antagonists of the estrogen receptor alpha (ER-alpha) signaling pathway using the BG1 cell line in the presence of 0.1 nM 17-beta-estradiol (AID 1259244); note: nearly all actives have a fitted effect of over 50% in size; note: potency is the fitted concentration of half-maximal effect
Sequence of Estrogen receptor (Homo sapiens) (P03372 whole entry, looked up): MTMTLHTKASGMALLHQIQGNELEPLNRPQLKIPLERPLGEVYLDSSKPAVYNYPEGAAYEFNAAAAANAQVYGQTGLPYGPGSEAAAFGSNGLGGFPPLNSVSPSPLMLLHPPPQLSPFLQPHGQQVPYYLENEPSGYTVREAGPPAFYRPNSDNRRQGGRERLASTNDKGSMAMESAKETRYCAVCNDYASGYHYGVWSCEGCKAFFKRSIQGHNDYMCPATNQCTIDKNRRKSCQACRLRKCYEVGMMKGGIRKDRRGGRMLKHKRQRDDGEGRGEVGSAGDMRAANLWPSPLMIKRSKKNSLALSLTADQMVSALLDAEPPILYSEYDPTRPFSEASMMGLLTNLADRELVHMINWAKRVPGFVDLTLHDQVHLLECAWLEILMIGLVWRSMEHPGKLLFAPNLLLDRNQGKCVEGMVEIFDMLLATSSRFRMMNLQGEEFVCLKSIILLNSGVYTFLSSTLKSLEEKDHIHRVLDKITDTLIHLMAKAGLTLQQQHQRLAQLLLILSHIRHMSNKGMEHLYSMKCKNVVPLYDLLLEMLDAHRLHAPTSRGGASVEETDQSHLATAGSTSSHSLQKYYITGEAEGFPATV
Summary of the method: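 Seeding of stripped-serum-adapted VM7Luc4E2 cells, 24 h attachment, compound transfer, then 0.1 nM final 17beta-estradiol; after 22 h incubation, ONE-Glo reagent and luminescence reading.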

[15] = qHTS assay to identify small molecule phospholipidosis (PLD) inducers (AID 1259344; active = well fitted curve in the direction sought with a large enough effect; an effect the other way counts as inactive or inconclusive)
Summary of the method: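 Phospholipid accumulation was scored by imaging: fixed, Hoechst-counterstained HepG2 cells stained with LipidTOX Red after 24 h compound exposure at 37 C. Read-outs were pit count and pit intensity per well or per cell, with amiodarone and DMSO controls.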

[16] = qHTS assay to identify small molecule antagonists of the sonic hedgehog signaling (Shh) pathway (AID 1259369; calls by dose curve; note: nearly all actives have a fitted effect of over 45% in size; note: potency is the fitted concentration of half-maximal effect)
Summary of the method: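 Gli1 transcriptional reporter (firefly Luc) in NIH/3T3 background, conditioned-medium activated. 24hr exposure, luminescence endpoint.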

[17] = qHTS RealTime-Glo MT Cell Viability Assay in HEK293 cells - 8 hour (AID 1224887); note: nearly all actives have a fitted effect of over 50% in size; note: potency is the fitted concentration of half-maximal effect
Summary of the method: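 Measured as luminescence from the same continuously cultured HEK293 wells at successive time points (0, 8, 16, 24, 32, 40 h) after compound addition. Reagent present from seeding; dosing at 5 h; incubation 37 C.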

[18] = target: Androgen receptor (Homo sapiens) (UniProt P10275); experiment: qHTS assay to identify small molecule antagonists of the androgen receptor (AR) signaling pathway using the MDA cell line in the presence of 0.5 nM R1881 (AID 1259243)
Sequence of Androgen receptor (Homo sapiens) (P10275 whole entry, looked up): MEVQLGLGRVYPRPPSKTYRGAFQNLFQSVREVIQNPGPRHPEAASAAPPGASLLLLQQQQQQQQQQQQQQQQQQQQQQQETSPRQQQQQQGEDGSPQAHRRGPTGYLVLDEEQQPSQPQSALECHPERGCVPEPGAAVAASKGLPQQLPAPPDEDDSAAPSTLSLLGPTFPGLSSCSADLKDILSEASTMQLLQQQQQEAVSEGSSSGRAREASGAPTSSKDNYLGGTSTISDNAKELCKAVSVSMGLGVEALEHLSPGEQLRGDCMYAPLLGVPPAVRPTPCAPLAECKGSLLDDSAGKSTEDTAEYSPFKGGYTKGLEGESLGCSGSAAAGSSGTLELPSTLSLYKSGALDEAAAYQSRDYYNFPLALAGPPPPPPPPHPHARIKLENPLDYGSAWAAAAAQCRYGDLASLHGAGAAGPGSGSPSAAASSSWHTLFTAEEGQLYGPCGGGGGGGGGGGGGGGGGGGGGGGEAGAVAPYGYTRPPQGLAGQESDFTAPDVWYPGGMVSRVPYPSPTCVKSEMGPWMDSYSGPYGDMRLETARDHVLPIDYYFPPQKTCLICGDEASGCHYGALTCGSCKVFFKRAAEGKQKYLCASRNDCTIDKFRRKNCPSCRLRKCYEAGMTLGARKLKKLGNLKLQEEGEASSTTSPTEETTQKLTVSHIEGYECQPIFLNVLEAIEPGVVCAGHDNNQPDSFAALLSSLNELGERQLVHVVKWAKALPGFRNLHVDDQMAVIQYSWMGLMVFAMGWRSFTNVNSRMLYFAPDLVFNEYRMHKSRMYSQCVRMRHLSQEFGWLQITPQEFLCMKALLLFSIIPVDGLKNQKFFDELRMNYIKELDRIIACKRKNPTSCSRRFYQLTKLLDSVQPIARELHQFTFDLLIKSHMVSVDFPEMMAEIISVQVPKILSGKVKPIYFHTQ
Summary of the method: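 Cells: MDA-kb2 (MMTV-luc). Stimulus: 0.5 nM R1881. Time: 16 hr, 37C, no CO2. Detection: ONE-Glo luminescence after 30 min at RT.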

[19] = qHTS assay to identify small molecule agonists of the sonic hedgehog signaling (Shh) pathway - cell viability counter screen (AID 1259366); note: nearly all actives have a fitted effect of over 50% in size; note: potency is the fitted concentration of half-maximal effect
Summary of the method: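 Cytotoxicity counter screen run in the same wells as the Shh reporter assay. NIH/3T3 cells carrying a Gli1 response element–driven luciferase were treated with DMSO-dissolved compounds for 24hr, and live-cell protease activity was measured with CellTiter-Fluor.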

SMILES | Potency [1] | Potency [2] | Potency [3] | Potency [4] | Potency [5] | Potency [6] | Potency [7] | Potency [8] | Potency [9] | Potency [10] | Potency [11] | Potency [12] | Potency [13] | Potency [14] | Potency [15] | Potency [16] | Potency [17] | Potency [18] | Potency [19]
CCC1OCC(COc2ccc(Oc3ccccc3)cc2)O1 (stereo unspecified) | inactive | inactive | inactive | inactive | inactive | inactive | inactive | inactive | 17.2 µM (active) | inactive | 61.1 µM (active) | inactive | – | – | – | – | – | – | –
Cc1cc(C2CCCCC2)n(O)c(=O)c1 | inactive | inactive | inactive | inactive | inactive | – | inactive | 11.9 µM (active) | inactive | inactive | 15 µM (active) | inactive | inactive | 6.68 µM (active) | inactive | 1.19 µM (active) | – | – | –
Cc1nc(-c2ccc3c(c2)CCN(CCC2CCC(NC(=O)/C=C/c4ccc(F)cc4)CC2)CC3)no1 (stereo unspecified) | inactive | inactive | inactive | inactive | inactive | inactive | inactive | inactive | inactive | – | inactive | inactive | inactive | inactive | – | inactive | – | – | –
CCCCC(CC)CN=C(N)NC(N)=NCCCCCCN=C(N)NC(N)=NCC(CC)CCCC (stereo unspecified) | inactive | 8.49 µM (active) | 13.4 µM (active) | 10.7 µM (active) | 8.49 µM (active) | – | 10.7 µM (active) | 29.8 µM (active) | inactive | 29.8 µM (active) | 21.1 µM (active) | – | 18.8 µM (active) | 21.1 µM (active) | inactive | 3.76 µM (active) | 8.49 µM (active) | 11.9 µM (active) | 23.7 µM (active)
CC1=NC(C)OC1C (stereo unspecified) | inactive | inactive | inactive | inactive | inactive | inactive | inactive | inactive | inactive | inactive | – | inactive | inactive | inactive | – | – | inactive | – | inactive
COc1cc(-c2ccc(N=C=O)c(OC)c2)ccc1N=C=O | inactive | inactive | inactive | inactive | inactive | – | inactive | inactive | inactive | inactive | inactive | – | inactive | – | – | inactive | inactive | – | –
Nc1nc2ccccc2n1Cc1ccc(F)cc1 | inactive | 23.9 µM (active) | inactive | inactive | – | – | inactive | – | inactive | inactive | inactive | inactive | – | 10.6 µM (active) | – | – | inactive | 7.5 µM (active) | inactive
Cc1cc(O)c(C(C)(C)C)cc1Sc1cc(C(C)(C)C)c(O)cc1C | inactive | 61.5 µM (active) | inactive | 48.9 µM (active) | inactive | inactive | inactive | – | inactive | 61 µM (active) | 19.3 µM (active) | inactive | 43.2 µM (active) | 30.6 µM (active) | – | 9.67 µM (active) | 24.5 µM (active) | – | 19.3 µM (active)
O=[N+]([O-])c1cc([N+](=O)[O-])c2ccc(S(=O)(=O)O)cc2c1O | inactive | inactive | inactive | inactive | inactive | inactive | inactive | 27.1 µM (active) | – | inactive | 8.58 µM (active) | – | – | – | – | – | inactive | – | 13.6 µM (active)
CC(C)CCCCCCCCCCCCCCC(=O)O | inactive | inactive | inactive | inactive | inactive | – | inactive | inactive | inactive | inactive | inactive | inactive | inactive | – | – | inactive | inactive | – | inactive
O=C(NO)C1(NS(=O)(=O)c2ccc(Oc3ccc(F)cc3)cc2)CCOCC1 | inactive | inactive | inactive | inactive | inactive | – | inactive | inactive | inactive | inactive | inactive | inactive | inactive | 61.1 µM (active) | – | – | inactive | – | inactive
CCCCCCCCCCn1cc[n+](CCCCCCCCCC)c1C | inactive | 17.4 µM (active) | 19.5 µM (active) | 21.9 µM (active) | 19.5 µM (active) | inactive | 39 µM (active) | 68.7 µM (active) | inactive | 61.2 µM (active) | 30.7 µM (active) | inactive | 30.7 µM (active) | 3.86 µM (active) | – | 0.077 µM (active) | 21.9 µM (active) | 2.17 µM (active) | 27.3 µM (active)
CCCC1O[C@@H]2C[C@H]3[C@@H]4CCC5=CC(=O)C=C[C@]5(C)[C@H]4[C@@H](O)C[C@]3(C)[C@]2(C(=O)CO)O1 (stereo partly specified) | inactive | inactive | inactive | inactive | inactive | 7.77 µM (active) and 7.76 µM (active) | inactive | inactive | inactive | inactive | 38.6 µM (active) | inactive | inactive | – | inactive | 7.7 µM (active) | – | – | –
OCCCCCCCCCCCCBr | inactive | inactive | inactive | inactive | inactive | inactive | inactive | inactive | inactive | inactive | inactive | inactive | – | – | – | – | inactive | – | inactive
CC1=C(C(=O)OC(C)C)C(c2cccc([N+](=O)[O-])c2)C(C(=O)OC2CN(C(c3ccccc3)c3ccccc3)C2)=C(N)N1 (stereo unspecified) | inactive | 23.9 µM (active) | inactive | 21.3 µM (active) | inactive | – | – | inactive | inactive | inactive | 26.6 µM (active) | inactive | – | – | inactive | 29.8 µM (active) | – | – | 23.7 µM (active)
O=c1cc(-c2ccc(O)cc2)oc2cc(O)cc(O)c12 | inactive | inactive and 38.9 µM (active) | inactive | inactive | inactive | inactive | inactive and 38.9 µM (active) | inactive | 8.75 µM (active) and 17.2 µM (active) | inactive | 48.6 µM (active) | inactive | inactive | – | – | inactive and 30.6 µM (active) | inactive | – | 61.9 µM (active) and 38.6 µM (active)
NNc1nc(-c2ccc(N)cc2)cs1 | inactive | inactive | inactive | inactive | inactive | – | inactive | – | inactive | inactive | – | inactive | – | inactive | – | – | inactive | – | inactive
OCCN(CCO)c1nc(N2CCCCC2)c2nc(N(CCO)CCO)nc(N3CCCCC3)c2n1 | 23.9 µM (active) | 23.9 µM (active) | 21.3 µM (active) | inactive | 12 µM (active) | inactive | 23.9 µM (active) | – | inactive | inactive | – | – | – | – | inactive | 2.11 µM (active) | – | – | –
CCOC(=O)/C=C(C)/C=C/C=C(C)/C=C/c1c(C)cc(OC)c(C)c1C | inactive | inactive | inactive | inactive | inactive | inactive | inactive | inactive | inactive | inactive | inactive | inactive | inactive | – | inactive | inactive | inactive | – | –
Oc1c(Cl)cc(Cl)c2cccnc12 | inactive | 9.52 µM (active) | inactive | inactive | inactive | – | inactive | inactive | inactive | inactive | – | inactive | inactive | 18.8 µM (active) | inactive | – | inactive | – | –
